High-throughput results (PubChem)
Rows were chosen to be rich in hits. Some 3.4% of all compounds tested hit in one or more screens of this group.
MITF primary: blocks human microphthalmia-associated transcription factor; AID 1259374; AlphaScreen MITF homodimerization, bead proximity signal; inhibition, % at 2.6 µM; 650,000 compounds, 0.91% hits; in the data active = inhibition above about 50%
Target sequence (O75030 whole entry, looked up): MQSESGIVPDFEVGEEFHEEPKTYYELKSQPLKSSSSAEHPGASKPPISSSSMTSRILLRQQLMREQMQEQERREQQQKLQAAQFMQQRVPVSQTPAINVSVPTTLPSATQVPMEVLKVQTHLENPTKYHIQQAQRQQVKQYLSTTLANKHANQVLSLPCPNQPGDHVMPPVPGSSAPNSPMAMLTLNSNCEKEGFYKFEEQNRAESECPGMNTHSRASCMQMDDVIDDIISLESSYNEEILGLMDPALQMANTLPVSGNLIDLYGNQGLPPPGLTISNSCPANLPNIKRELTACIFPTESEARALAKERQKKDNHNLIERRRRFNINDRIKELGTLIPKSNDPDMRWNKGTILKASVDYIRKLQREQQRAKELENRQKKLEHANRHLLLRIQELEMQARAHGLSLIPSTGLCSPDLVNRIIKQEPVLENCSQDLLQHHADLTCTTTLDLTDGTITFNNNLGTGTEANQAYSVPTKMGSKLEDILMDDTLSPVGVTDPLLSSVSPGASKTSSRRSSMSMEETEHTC
FBW7 act: human FBW7 E3 ligase activation, primary screen; Q969H0; AlphaScreen FBW7–phospho-cyclin E peptide binding, activator screen; normalized activity (activation), % at 26.1 µM; 650,000 compounds, 0.13% hits; in the data active = normalized activity above about 1.9%;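 note: purified mutant Fbw7 with reduced substrate affinity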
TEAD-YAP inh: TEAD-YAP interaction inhibition; HEK-TIYL cells, TEAD-Gal4/YAP UAS-luciferase luminescence; inhibition, % at 9.12 µM; 640,000 compounds, 1.4% hits; AID 1259422; in the data active = inhibition above about 32%
GPR151 ag: activators of human GPR151. 650,000 compounds, 1% hits. PathHunter beta-arrestin GPR151 cells, luminescence. Q8TDV0. activation, % at 11.2 µM; in the data active = activation above about 4.9%
MITF inh conf: human MITF inhibition, confirmation. shares compounds with MITF primary. AlphaScreen MITF homodimerization, biotin/His-MITF beads. inhibition, % at 2.6 µM. 4,700 compounds, 16% hits. AID 1259372;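 active = inhibition above a cutoff derived from the DMSO control wells, cut at about 28% in these data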;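 note: inhibitors lower the bead chemiluminescence by keeping MITF from dimerizing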
AlphaScreen DR: AlphaScreen optical interference, dose response counter-screen; shares compounds with MITF primary; AlphaScreen optical interference counterscreen, cell-free; IC50, µM; 480 compounds, 6% hits; AID 1259373; call rule not given here
AS interf ctr: AlphaScreen optical interference, counter-screen; shares compounds with MITF primary; LysRS AlphaScreen counterscreen, signal interference, triplicate; inhibition, % at 2.6 µM; 4,700 compounds, 7.6% hits;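 active = inhibition above a cutoff derived from the DMSO control wells, cut at about 30% in these data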
Numbers stand for hits; - = inactive; . = not tested or not shown.

SMILES | MITF primary | FBW7 act | TEAD-YAP inh | GPR151 ag | MITF inh conf | AS interf ctr | others
CS(=O)(=O)N1CCN(c2ccc(-c3ccccn3)nn2)CC1 | 87 | - | - | - | 107 | 101
O=C(CN1CCSCC1)N/N=C/c1ccc(-c2ccccc2)cc1 | - | - | - | - | . | .
Cc1cccc(N2CCN(C(=O)c3ccc(Cn4c(=S)[nH]c5cc6c(cc5c4=O)OCO6)cc3)CC2)c1C | - | - | - | - | . | .
COc1cc(/C=C2/N=C(c3ccco3)OC2=O)cc(Br)c1OS(C)(=O)=O | - | - | - | - | . | .
O=C(OC1CCOC1=O)c1ccc(S(=O)(=O)NCc2ccco2)cc1 (configuration not stated) | 53 | - | - | - | 52 | - | AlphaScreen DR=-
COc1cc(OC)c(OC)cc1CNc1cccc(C)c1 | 51.6 | - | - | - | - | -
COc1ccc2c(c1)C1NC(=S)N(c3cccc(C)c3)C(C)(O2)C1C(=O)Nc1ccc(C)cc1C (configuration not stated) | 56.6 | - | - | - | 30.8 | - | AlphaScreen DR=-
CCOc1cc(CN2CCN(Cc3c[nH]c4ccccc34)CC2)ccc1OC | 60 | - | - | - | - | -
Cc1cccc(C)c1-n1c(SCc2ccccc2F)nc2c(sc(=S)n2CCc2ccccc2)c1=O | - | - | - | - | . | .
CCOc1cc(CN2CCN(Cc3ccc4c(c3)OCO4)CC2)ccc1O | 75 | - | - | - | - | -
CC(NCc1ccc([N+](=O)[O-])cc1)C1COc2ccccc2O1 (configuration not stated) | 62.0 | - | - | - | - | -
CN(C)CCN(C)Cc1ccc(-c2ccccc2)cc1 | 52 | - | - | - | - | -
C/C(=C\CO)CC[C@H](C)CCC[C@H](C)CCCC(C)C | 105 | - | - | - | - | -
O=[N+]([O-])c1ccc(N/N=C/c2ccco2)c(S(=O)(=O)N2CCOCC2)c1 | 63 | - | - | - | 33 | - | AlphaScreen DR=-
CCOC(=O)CCCCC(=O)c1c(C)n(C(=O)c2ccco2)c(=O)n1C(=O)c1ccco1 | 99.1 | - | - | - | 101.7 | 80.3
COc1ccc(OCCNCc2ccco2)cc1 | 52 | - | - | - | - | -
Cc1ccc(OCCN2CC(C)OC(C)C2)c(Cl)c1 (configuration not stated) | 65 | - | - | - | - | -
CC/C=C\CC(O)/C=C/C=C\C/C=C\C/C=C\CCCC(=O)O (configuration not stated) | - | . | . | - | . | .
COc1cccc(C(=O)Nc2nc3c(F)cc(F)cc3s2)c1OC | - | - | - | - | . | .
CCN(CC)c1nc(NCCN2CCOCC2)nc(Nc2cc(OC)c(OC)c(OC)c2)n1 | - | - | - | - | . | .
COc1ccc(NC(C)C(=O)N/N=C/c2ccc(O)cc2O)cc1 (configuration not stated) | - | - | - | - | . | .
Oc1ccc(-c2ncccn2)cc1CN1CCN(c2ccccc2F)CC1 | - | - | - | - | . | .
COc1ccc(CN2CCN(Cc3ccccn3)CC2)cc1 | - | - | - | - | . | .
O=[N+]([O-])c1ccccc1S(=O)(=O)N1CCN(Cc2ccc(Cl)cc2)CC1 | 73 | - | - | - | - | -
CCC(Sc1nc(C)cc(C)n1)C(=O)Nc1nc2ccccc2s1 (configuration not stated) | - | - | - | - | . | .
SMILES | MITF primary | FBW7 act | TEAD-YAP inh | GPR151 ag | MITF inh conf | AS interf ctr | others
CCOc1ccc(C(Nc2cc(C)ccn2)c2ccc3ccc(C)nc3c2O)cc1OCC (configuration not stated) | - | - | - | - | . | .
COc1ccc(CN2CCN(Cc3cccnc3)CC2)c(OC)c1OC | 81.3 | - | - | - | - | -
CCN(CC)c1ccc(/C=c2\sc3nnc(-c4ccc(C)cc4)n3c2=O)cc1 | - | - | - | - | . | .
CC(C)(C)NC(=O)c1ccc(S(=O)(=O)N2CCCC2)cc1 | - | - | - | - | . | .
C=CCn1c(SCc2ccc(C)cc2)nc2cc(C(=O)NCc3ccco3)ccc2c1=O | - | - | - | - | . | .
CCN(CC)CCN(C)Cc1ccc([N+](=O)[O-])cc1 | 73 | - | - | - | - | -
Cc1cccc(OCC(=O)Nc2nn3c(C)nnc3s2)c1 | - | - | - | - | . | .
COc1cc(CN2CCN(CC3CC4C=CC3C4)CC2)cc(OC)c1O (configuration not stated) | 66 | - | - | - | - | -
C=CCNC(=O)c1ccc(-c2cccc(OC)c2)nc1N1CCN(C(=O)c2ccco2)CC1 | - | - | - | - | . | .
CCC1(c2ccccc2)NC(=O)N(CCOc2ccc(C)cc2)C1=O (configuration not stated) | - | - | - | - | . | .
CCS(=O)(=O)N1CCN(CC(=O)c2ccco2)CC1 | 56 | - | - | - | - | -
COc1ccc(C)cc1NC(=O)C(NCC(O)c1ccccc1)c1ccccc1 (configuration not stated) | 83.7 | - | - | - | 29.9 | - | AlphaScreen DR=-
Cc1cc(-c2cnc(N3CCCC3)nc2C2CCN(C(=O)Cc3cccc(O)c3)CC2)on1 | - | - | - | - | . | .
Cc1cc(C)nc(/N=C(\N)Nc2ccccc2)n1 | - | - | - | - | . | .
CCOc1ccc(-n2c(SCC#N)nc3c(sc(=S)n3-c3ccc(C)cc3C)c2=O)cc1 | - | - | - | - | . | .
O=C(N[C@H]1C[C@H]2C(=O)N[C@@H](CO)C(=O)N2C1)c1cccc2ccccc12 | - | - | - | - | . | .
CC1CN(CCOc2ccccc2Br)CC(C)O1 (configuration not stated) | - | - | - | - | . | .
CC(NC(=O)CN(C)C1CCN(C)CC1)c1ccccc1 (configuration not stated) | 59 | - | - | - | - | -
CC1(C)Cc2c(cnn2-c2ccc(Cl)cc2)-c2nc3ccccc3nc21 | - | - | - | - | . | .
Fc1cccc(Nc2nc(-c3ccccc3F)nc3ccccc23)c1 | - | - | - | - | . | .
CCCNc1cc(-c2cccs2)ncn1 | - | - | - | - | . | .
Cc1ccc(N2C(=O)c3cccc4c(N5CCCCC5)ccc(c34)C2=O)c2cccnc12 | - | - | - | - | . | .
COc1ccccc1CN1CCN(CC2CC3C=CC2C3)CC1 (configuration not stated) | 69 | - | - | - | - | -
CN(Cc1ccc(OCC(O)CN2CCc3ccccc3C2)cc1)Cc1cccnc1 (configuration not stated) | - | - | - | - | . | .
COC(=O)c1ccsc1NC(=O)Cc1ccccc1 | - | - | - | - | . | .
SMILES | MITF primary | FBW7 act | TEAD-YAP inh | GPR151 ag | MITF inh conf | AS interf ctr | others
Cc1ccc(C(NC(=O)COc2ccccc2)c2cc(Cl)c3cccnc3c2O)cc1 (configuration not stated) | - | - | - | - | . | .
O=C(/C=C/c1ccccc1Cl)Nc1ccc2c(c1)C(=O)NC2=O | - | - | - | - | . | .
COC(=O)CC1=NN(c2nc3ccccc3[nH]2)C(=O)C1 | 79 | - | - | - | 70 | 97
COc1ccc(S(=O)(=O)N2CCc3ccccc3C2)cc1I | - | - | - | - | . | .
COc1cccc(NCc2ccc(O)c3ncccc23)c1 | 56 | - | 92 | - | 93 | 92
N#C/C(=C/c1ccco1)c1cccc(F)c1 | 68.4 | - | - | - | 29.8 | - | AlphaScreen DR=-
O=C(O)c1cc([N+](=O)[O-])cc2c1-c1c(cc([N+](=O)[O-])cc1[N+](=O)[O-])/C2=C/c1ccco1 | 62 | - | - | - | 68 | - | AlphaScreen DR=-
O=C(Cn1nc2ccccc2n1)N/N=C/c1ccccc1F | 54 | - | - | - | - | -
